Tested on: Vero E6 infected with SARS-CoV-2
Assay: inhibition of SARS-CoV-2 cytopathic effect; higher = more antiviral protection, active = above 15
Conditions: 48 h

Measured: inhibition of SARS-CoV-2 cytopathic effect

COc1cccc(OC)c1-c1ccc(C[C@H](NC(=O)c2c(Cl)cccc2Cl)C(=O)O)cc1
inactive: 1 nM 0.68% | 8.33 nM 2% | 100 nM 0.48% | 833.33 nM 1.89% | 10000 nM 1.23%

O=C(c1ccccc1)C(O)c1ccccc1 (stereo not given) [benzoin]
inactive: 1 nM 0.3% | 8.33 nM 0.27% | 100 nM -1.79% | 833.33 nM 1.45% | 10000 nM 0.76%

C[C@]12CC[C@@H]3c4ccc(O)cc4CC[C@H]3[C@@H]1CC[C@@H]2OC(=O)CCC1CCCC1 [estradiol-cypionate]
inactive: 1 nM -1.71% | 8.33 nM -1.36% | 100 nM -3.51% | 833.33 nM 1.21% | 10000 nM 1.69%

CCC(=O)c1cc(-c2ccc(Cl)cc2)n(-c2ccc(S(N)(=O)=O)cc2)c1C
inactive: 1 nM -0.96% | 8.33 nM -3.03% | 100 nM 0.71% | 833.33 nM -1.12% | 10000 nM 3.3%

CC(C)CC(=O)Nc1n[nH]c2c1CN(C(=O)C1CCN(C)CC1)C2(C)C
inactive: 1 nM 0.53% | 8.33 nM -0.22% | 100 nM 0.24% | 833.33 nM 0.59% | 10000 nM 1.78%

C[C@@H]1CCO[C@H]2Cn3cc(C(=O)NCc4ccc(F)cc4F)c(=O)c(O)c3C(=O)N12 [dolutegravir]
inactive: 1 nM -0.6% | 8.33 nM 1.42% | 100 nM 4% | 833.33 nM 1.93% | 10000 nM 4.1%

Cn1ncc(Cl)c1-c1cc(C(=O)N[C@H](CN)Cc2cccc(F)c2)sc1Cl
inactive: 1 nM 0.2% | 8.33 nM -1.05% | 100 nM -0.95% | 833.33 nM -0.24% | 10000 nM -2.44%

Cc1c(C(=O)NC2CCCCC2)sc2nc3ccc(N)cc3n12
inactive: 1 nM 0.16% | 8.33 nM -2.6% | 100 nM -1.92% | 833.33 nM -0.52% | 10000 nM 0.2%

O=C1O[C@H](CO)[C@@H](O)[C@H](O)[C@H]1O [gluconolactone]
inactive: 1 nM -1.05% | 8.33 nM 1.67% | 100 nM -0.14% | 833.33 nM -0.97% | 10000 nM -1.07%

Source: the supplement of paper PMC13380429
